Compounds with a hit are over-represented: about 5.9% of the library has one in this group of screens.
GLP-1R agonist: agonists of human GLP-1 receptor; HEK293 GLP-1R CRE-luciferase, luminescence, 4-6 h; cells express a hypersensitive GLP-1R form; Potency, µM (series often up to 45.6 µM), without a hit: at the highest dose activation, usual class: activators; actives 0.007% (n = 380,000); note: % of control where 0% means no effect
GLP1R inv ag: inverse agonists of human GLP-1 receptor. P43220. HEK293 GLP-1R CRE-luciferase, luminescence, 24 h; GLP-1R form is constitutively active. Potency, µM (top dose mostly 38.3 µM), for inactives: top-dose activity change, negative = inhibition, hits mostly inhibitors. actives 1.6% (n = 410,000); note: % is set by controls: 0 for no effect and ±100 for the full control effect; nearly all actives have a fitted effect of over 55% in size
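Assay principle: reduced luminescence from a cAMP-responsive reporter in HEK293 cells co-expressing a constitutively active GLP-1R. Conditions: 24 hr compound incubation, 37 deg C, 5% CO2.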
VP16 counter: Gal4-VP16 reporter inhibition counter-screen. actives 3.5% (n = 310,000). Potency, µM (doses to about 53.6 µM), for inactives: at the top dose activity, negative = inhibition, actives largely listed as inhibitors. Drosophila S2 Gal4-VP16 UAS-luciferase, luminescence, 20 h. AID 2546;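 note: Gal4-VP16 expression switched on by copper sulfate through the metallothionein promoter; % is set by controls: 0 for no effect and ±100 for the full control effect; nearly all actives have a fitted effect of over 50% in size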
RORg inh: ROR gamma (mouse) transcription inhibition | actives 5.4% (n = 310,000) | Potency, µM (series often up to 53.6 µM), without a hit: at the highest dose activity change, negative = inhibition, hits mostly inhibitors | P51450 | Drosophila S2 Gal4-RORgamma UAS-luciferase reporter, 20 h; note: % is set by controls: 0 for no effect and ±100 for the full control effect; nearly all actives have a fitted effect of over 60% in size
Target sequence (P51450 whole entry, looked up, the tested form may be a part): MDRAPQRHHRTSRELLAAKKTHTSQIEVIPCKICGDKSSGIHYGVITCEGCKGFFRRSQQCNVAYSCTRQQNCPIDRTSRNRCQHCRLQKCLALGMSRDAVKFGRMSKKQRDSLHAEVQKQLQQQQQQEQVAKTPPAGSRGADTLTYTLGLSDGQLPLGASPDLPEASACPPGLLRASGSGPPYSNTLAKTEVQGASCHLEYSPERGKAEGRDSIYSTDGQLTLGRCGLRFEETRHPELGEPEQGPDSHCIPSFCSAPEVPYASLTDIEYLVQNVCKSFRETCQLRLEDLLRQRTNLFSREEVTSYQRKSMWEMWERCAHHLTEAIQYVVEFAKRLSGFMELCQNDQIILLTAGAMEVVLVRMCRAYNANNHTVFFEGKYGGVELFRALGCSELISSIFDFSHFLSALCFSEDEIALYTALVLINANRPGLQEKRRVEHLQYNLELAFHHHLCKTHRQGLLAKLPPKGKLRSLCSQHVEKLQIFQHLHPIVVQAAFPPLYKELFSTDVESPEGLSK
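Stable Schneider cell line, Gal4 DNA-binding domain fused to ROR gamma, UAS-luciferase. Cmpd 1 hr RT → CuSO4 700 uM final → 20 hr RT → luciferase reagent 10 min → luminescence.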
GLP1R cytotox: cytotoxicity counter-screen for GLP-1 receptor inverse agonists; Potency, µM (highest dose often 38.3 µM), for the others: at the top dose activity change, negative = inhibition, most hits filed as inhibitors; actives 0.13% (n = 410,000); AID 624418; HEK293 cAMP-luciferase reporter cells, luminescence, 24 h;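 note: loss of luciferase light is scored as toxicity; % is set by controls: 0 for no effect and ±100 for the full control effect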
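A 23 nL compound transfer followed 12 hours of cell culture at 37 deg C; exposure then lasted 24 hr. Luciferase assay detection reagent was dispensed and plates read for luminescence after a 12 min room-temperature wait.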
Numbers without * were called inactive; ? = inconclusive; . = no result shown; [ ] = another dose, or the depositor's remark. Calls come from the whole dose curve; as a rule, active = well fitted curve in the direction sought with a large enough effect; inconclusive = small, poorly fitted or top-dose-only effect, or another doubt; inactive = no such curve, though single readings can be large; an effect the other way counts as inactive or inconclusive. Potency is the fitted concentration of half-maximal effect.

SMILES	GLP-1R agonist	GLP1R inv ag	VP16 counter	RORg inh	GLP1R cytotox
Cc1ccc(-n2nc(CO)c(C(=O)NC(C)c3ccccc3)n2)cc1C (stereo not given)	.	?	.	.	11%
CCOc1ccc(Nc2c(S(=O)(=O)c3ccc(Cl)cc3)cnc3ccc(OC)cc23)cc1	.	?	.	.	-8%
CN(C(=O)c1ccoc1)c1ccccc1I	.	.	-17%	-2%	.
CCn1c(=S)[nH]c2cc(C(=O)O)ccc21	.	.	-1%	-9%	.
CCCCc1ccc(NC(=S)NCC2CCCO2)cc1 (stereo not given)	21%	?	?	2.8µM*	?
CC(C)(C)OC(=O)NCCCC[C@H](NC(=O)c1[nH]cnc1C(=O)Nc1ccccc1)C(=O)OC(C)(C)C	0%	?	?	13µM*	-16%
COc1ccc(CN2CCC(CNS(=O)(=O)c3cccc(C(F)(F)F)c3)CC2)cc1	5%	11µM*	-7%	-27%	-28%
CCn1c(=O)c2cc(C(=O)N3CCN(c4cccc(OC)c4)CC3)sc2c2ccccc21	.	?	.	.	-18%
Cc1nn(C)cc1/C=N/NC(=S)Nc1ccccc1	10%	0%	2.2µM*	0.89µM*	-22%
CC(=O)c1cccc(N/C=C\C(=O)c2ccc(C)cc2)c1	-4%	-25%	8.9µM*	2.2µM*	2%
COC(=O)c1ccc(CN2[C@@H]3C[C@@H](O)CC[C@@H]3C[C@H]2C(=O)OC)cc1	.	.	-9%	-13%	.
Cc1nc2ccc(NC(=S)NC3CCCCC3)cc2nc1C	8%	?	-7%[10 µM]	5µM*	-9%
Cc1cc(OCCCCn2ccnc2)cc(C)c1Cl	10%	?	-24%	13µM*	?
COc1ccccc1CNC(=O)CCc1nc2ccccc2c(=O)[nH]1	-12%	5%	13%	4%	5%
CCCCC/C=C\C/C=C\C/C=C\CCCCCCC(=O)NCCc1ccc(O)c(O)c1	.	.	-11%	1%	.
Cc1cc(C)n(-c2nc(NCC3CCCO3)c3c4c(sc3n2)COC(C)(C)C4)n1 (stereo not given)	1%	?	3.2µM*	2.8µM*	3.2µM*
CCN1C(=NCCN2CCOCC2)N[C@@H](CCc2ccccc2)C(C(=O)OC)=C1C	.	.	0%	39%	.
CCc1nn(CC(=O)N2CCCCC2)c(=O)c2cc3sc(C)cc3n12	.	2%	.	.	2%
CCOC(=O)c1cc(OC(=O)c2ccc(Cl)cc2)n(-c2ccccc2)n1	4%	11%	.	.	0%
S=c1nc(-c2ccc(Cl)cc2)[nH][nH]1	5%	0%	-23%	8.9µM*	-12%
Cc1c(Cl)cn2c(=O)cc(CN(C)Cc3nc4ccccc4c(=O)[nH]3)nc2c1Cl	.	.	-11%	18µM*	.
C=CCn1c(Cc2cccs2)nnc1SCC(=O)c1ccc2ccccc2c1	-1%	-15%	1%	0%	-13%
O=C(O)COc1ccc(/C=N/Nc2nc(Nc3ccccc3)nc(N3CCCCC3)n2)cc1	0%	-26%	?	?	?
COc1cc2cc(C(=O)N3CCOCC3)cc(-c3ccc(C)cc3)c2cc1OC	11%	5%	8.9µM*	?	0%
CC(=O)OC[C@@]12C(=O)[C@@H](O)[C@@H](C)[C@]3(C[C@@H](c4ccoc4)O[C@@H]3OC(C)=O)[C@H]1CCC[C@]21CO1	.	.	4%	-13%	.
Clc1ccc(CSc2nnc(Cn3cnc4ccccc43)o2)cc1	1%	?	16µM*	6%	-13%
COc1ccccc1C(=O)NC(=S)NNC(=O)c1sc2ccccc2c1Cl	-8%	11%	-10%	3%	10%
COc1ccc(NC(=S)NCCc2ccccc2)c(C)c1	1%	-22%	4µM*	6.3µM*	?
Cc1cc(C)cc(NC(=O)CN2C(=O)CSc3ccc(S(=O)(=O)N4CCCC4)cc32)c1	.	?	.	.	-4%

Bioassay records as filed in PubChem.
